# Source: PubChem BioAssay (National Center for Advancing Translational Sciences (NCATS))
# TSHR agonist – TSH receptor (human) agonism; P16473; HEK293-CNG-TSHR cells (CNG channel as cAMP sensor), membrane potential dye, cAMP; Potency, µM (series often up to 57.1 µM), inactives show at the highest dose activation, hits mostly activators; AID 926; hit rate 0.48% among 73,000; active = well fitted activation curve with a large enough effect in the main read-out, with a control signal flat, not every such curve was filed as active; inconclusive = small, poorly fitted or top-dose-only effect, or a change in a side signal; inactive = no such curve, though single readings can be large or run the other way; % of control where 0% means no effect;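 note: the control signal comes from parental cells without the receptor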
#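 HEK 293 cells stably expressing TSHR and a modified CNG channel, with CNG-only parental cells as counterscreen, were preloaded 60 min at room temperature with membrane potential dye containing 100 uM RO 20-1724. Compound exposure was 30 min, and depolarization was read as fluorescence at 590 nm.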
# HEK293 cAMP ctrl – counter-screen for TSHR agonists: cAMP increase in parental HEK293; parental HEK293 CNG cAMP sensor, membrane potential fluorescence; Potency, µM (titrated, usually from 57.1 µM), without a hit: top-dose activation, hits mostly activators; hit rate 2.5% among 73,000; AID 938; active = well fitted activation curve with a large enough effect; inconclusive = small, poorly fitted or top-dose-only effect; inactive = no such curve, though single readings can be large or run the other way; note: % of control where 0% means no effect; nearly all actives have a fitted effect of over 55% in size
#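 Counterscreen for endogenous-receptor signalling: CNG-channel HEK 293 cells report cAMP rise by membrane depolarization. After 60 min dye equilibration with 100 uM RO 20-1724, compounds incubated 30 min before bottom-read fluorescence at 590 nm.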
# * marks the source's active call; other numbers are inactive results; ? = inconclusive; . = no result shown; [ ] = another dose, or the depositor's remark. Hits are enriched below; roughly 2.9% of the tested compounds scored in any of these assays. Potency is the fitted concentration of half-maximal effect.
SMILES,TSHR agonist,HEK293 cAMP ctrl
CN(C)Cc1ccccc1-c1cncnc1NCc1cccs1,6%,6%
N=C(N)c1ccc(N2CCN(C3CCN(CC(=O)O)CC3)CC2)cc1,-1%,-11%
O=c1[nH]ncc2c3ccccc3n(Cc3ccc(F)cc3)c12,16µM*,5%
CCN(CC(=O)NC1CCCCC1)S(=O)(=O)c1ccc(Cl)cc1,-7%,-1%
CN(C)c1ncc2nc(-c3ccc(Cl)cc3)c(=O)n(C)c2n1,3%,5%
O=C1c2ccccc2C(=O)N1Cc1ccco1,-1%,3%
CO[C@H]1COC(=O)[C@H](C)COC(=O)[C@H](C)NC(=O)C/C=C\[C@H]1C,-3%[11.4 µM],18%[11.4 µM]
O=C(O)/C(=C\c1ccccc1)Cc1ccccc1,0%[11.4 µM],15%[11.4 µM]
CCOC(=O)c1c(NC(=O)Cn2c(C)nc3ccccc32)sc2c1CCC2,25µM*,23%
CCN(CC)c1ccc(-c2nn3c(-c4n[nH]c5c4CCC5)nnc3s2)cc1,?,32µM*
Cc1ncn(-c2ccccc2O)c1C,-3%[11.4 µM],-3%[11.4 µM]
CCOc1ccc2nc(NCCNC(=O)CC)c(C#N)cc2c1,2%,4%
O=C(CSc1nnc(-c2ccc(Cl)s2)o1)N1CCc2ccccc21,19%,16%
Cc1ccc(OCCCCn2ccnc2)c(Cl)c1,17%,12%
Cc1cc(N2CCN(C(c3ccccc3)c3ccc(Cl)cc3)CC2)n2ncnc2n1 (stereo unspecified),25µM*,17%
COC(=O)[C@@]1(Cc2ccccc2)[C@H]2c3cc(C(=O)N4CCCC4)n(Cc4ccc(O)c(OC)c4)c3C[C@H]2CN1C(=O)c1ccccc1,?,1µM*
c1csc(CNc2ncnc3ccc(-c4ccoc4)cc23)c1,11%,25%
COc1cccc(OC)c1-c1nnc(-c2cn(C)c3ccccc23)o1,?,20µM*
O=C(O)c1c(Cl)c(Cl)c(Cl)c(Cl)c1C(=O)Nc1ccc2cn[nH]c2c1,-6%[11.4 µM],4%[11.4 µM]
O=S(=O)(c1cccs1)N1CN(CC2CCCO2)c2nc3ccccc3nc21 (stereo unspecified),25µM*,19%
O=C(Nc1nc(-c2ccc(Cl)s2)cs1)c1cccs1,?,25µM*
CC1=Nn2c(nnc2-c2n[nH]c3c2CCC3)SC1,1%,-2%
COc1ccccc1OCC(=O)Nc1cccc(-c2nc3ccccc3o2)c1,?,25µM*
O=C(O)c1nnsc1-c1ccc(-c2snnc2C(=O)O)cc1,-6%[11.4 µM],9%[11.4 µM]
C[N+](C)(C)[C@H](Cc1c[nH]c(=S)[nH]1)C(=O)O,11%[11.4 µM],5%[11.4 µM]
SMILES,TSHR agonist,HEK293 cAMP ctrl
Cc1cccc(Cc2c(C)nc3nc(SCC(=O)NCc4ccco4)nn3c2C)c1,?,10µM*
COc1cc(OC)cc(OCC(O)Cn2ccnc2)c1 (stereo unspecified),-1%,11%
Cc1ccc(Cc2c(C)nc3nc(SCC(=O)NCc4ccco4)nn3c2C)cc1,?,16µM*
Fc1ccc(C2=Nn3c(Cc4ccccc4)nnc3SC2)cc1,8%,27%
Cc1cc(C(=O)N[C@H](c2ccccc2)[C@@]2(C)C[C@@H]2[C@@H](C)C(=O)Nc2ccc3ccccc3c2)no1,?,1.6µM*
Cc1cc(=O)[nH]c(SCCOc2ccc(OC(C)C)cc2)n1,23%,2%
COc1cccc(NC(=O)c2ccncc2)c1,3%,17%
COC(=O)[C@@H]1C[C@H]1[C@@H](NC(=O)Oc1ccc(F)cc1)c1ccccc1,?,10µM*
CN(Cc1ccco1)c1ncncc1-c1cccnc1,2%,10%
Cn1c(=O)[nH]c(=O)c2c1nc(N1CCCCCC1)n2CCSc1nc2ccccc2o1,5%,2%
CSc1nc(N(CCO)CCO)c2sc3nc(-c4ccco4)c4c(c3c2n1)CCC4,?,25µM*
COc1ccc(O[C@H]2C=C[C@@H](c3ccccc3)O[C@H]2COC(=O)CC/C(C)=N\O[C@@H](C)c2cn([C@H](CO)Cc3ccccc3)nn2)cc1,12%[11.4 µM],11%[11.4 µM]
Nc1nc2c(c(=O)[nH]1)CN(CCCN1CCOCC1)CN2,-1%[11.4 µM],3%[11.4 µM]
N#Cc1nc(COc2ccccc2)oc1N1CCN(Cc2ccccc2)CC1,?,13µM*
COC(=O)c1nnn(-c2nonc2N)c1CN1CCc2ccccc21,-18%,-4%
COc1cccc(OC)c1C(=O)Nn1c(C2CCC2)nc2ccccc2c1=O,?,25µM*
COC(=O)c1sccc1NC(=O)c1ccoc1C,21%,30%
CCn1c(SCc2cccc(C(=O)O)c2)nnc1-c1ccccc1,7%,6%
C#C[C@]1(O)CC[C@@H]2[C@H]3CCC4=Cc5oncc5C[C@]4(C)[C@@H]3CC[C@@]21C,.,13%[25.6 µM]
O=C(Nc1ccc(Cl)cc1C(=O)Nc1ccccn1)c1ccco1,.,49%
